Results: PubChem BioAssay (NCATS)
Inconclusive results are not listed. A number with no mark means an inactive call. Activity calls are given as the source filed them. Calls come from the whole dose curve; as a rule, active = well fitted inhibition curve with a large enough effect; inconclusive = small, poorly fitted or top-dose-only effect; inactive = flat fitted curve, though single readings scatter.
% is set by controls: 0 for no effect and ±100 for the full control effect; potency is the fitted concentration of half-maximal effect.

The molecules below were run on CRL-7250 (assay: Cytotoxic Profiling of Annotated Libraries Using Quantitative High-Throughput Screening (AID 1296008; note: nearly all actives have a fitted effect of over 60% in size)). Conditions: Five cell lines viability, CellTiter-Glo ATP luminescence, 48-72 h; max response: active compounds read low.
How it was run: (§1)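 Cytotoxicity was measured as CellTiter-Glo ATP luminescence, read after 10 min at room temperature. Compound treatment of the cells lasted 48 or 72 hr at 37 degrees Celsius in a qHTS format.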
Work on `C[C@@](O)(COc1ccc(C#N)cc1)C(=O)Nc1ccc(C#N)c(C(F)(F)F)c1` yielded a max response of -2.54%. For `CC(=O)O[C@H]1C[C@@H](OC(C)=O)C(C)(C)C2C[C@@H](O)[C@]3(C)C(CC[C@@]4(C)[C@H](C5=CC(=O)OC5O)C[C@H]5O[C@]543)[C@]21C` (stereo partly drawn), the max response was 2.14%. For `CC(C)[C@@H](CN1CC[C@@](C)(c2cccc(O)c2)[C@@H](C)C1)NC(=O)[C@H]1Cc2ccc(O)cc2CN1`, the outcome was “inactive”. `CC(C)C1(OO)C=C2C(=O)CC3C(C)(C(=O)O)CCCC3(C)C2CC1` (stereo not drawn) was tested, and the max response was -0.339%. `C[C@H]1O[C@@H](O[C@H]2C[C@@H](O)[C@]3(CO)C4C(CC[C@]3(O)C2)[C@@]2(O)CC[C@H](C3=CC(=O)OC3)[C@@]2(C)C[C@H]4O)[C@@H](O)[C@@H](O)[C@H]1O` (stereo partly drawn) was tested, and the Potency was 122 nM (active). In the case of `COC(=O)C1(C)CCC(O)C2(C)c3cc(O)c(C(C)C)cc3C(O)C(OC(C)=O)C12` (stereo not drawn), the outcome is reported as “inactive”. `CCc1[nH]c2ccc(OC)cc2c1CCN(C)C` was tested, and the max response was 2.45%. For `CC12CCC3C(CCC4(O)CC(O)CCC34C=O)C1(O)CCC2C1=CC(=O)OC1` (stereo not drawn), the Potency was 326 nM (active).

Each molecule was assayed on HEK293 in the same assay as above. Conditions: Five cell lines viability, CellTiter-Glo ATP luminescence, 48-72 h; max response: active compounds read low.
How it was run: as §1
In the case of `COc1cc(C)[nH]c(=O)c1CNC(=O)c1c(C)n([C@H](C)C2CCOCC2)c2ccccc12`, the outcome is reported as “inactive”. `CN1CCC[C@@H]1Cc1c[nH]c2ccc(Nc3ncccc3[N+](=O)[O-])cc12` was tested, and the max response was -20.4%. `CC[C@H]1CN2CC[C@H]1C[C@H]2[C@H](O)c1ccnc2ccc(OC)cc12` gave a max response of -14.1%. In the case of `C=C[C@H]1[C@H](O[C@@H]2O[C@H](CO)[C@@H](O)[C@H](O)[C@H]2O)OC=C2C(=O)OCC[C@H]21`, the outcome is reported as “inactive”. `Clc1ccc(OCC2=NCCN2)cc1Cl` was tested, and the outcome was “inactive”. With `COC1C(O)C(C)OC(OC2C(CO)O[C@@H](O[C@@H]3CC4CCC5C(CC[C@]6(C)[C@@H](C7=CC(=O)OC7)CC[C@]56O)[C@@]4(C)[C@H](O)C3)C(O)C2O)C1O` (stereo partly drawn) the Potency was 432 nM (active). `CN(C)CCc1c[nH]c2ccc(CN3CCN(C)S3(=O)=O)cc12` gave a max response of -0.516%. `CO[C@@H]1[C@H](O)[C@@H](O[C@@H]2C[C@H]3CC[C@@H]4C(CC[C@]5(C)[C@@H](C6=CC(=O)OC6)CC[C@]45O)[C@@]3(C)[C@H](O)C2)O[C@H](C)[C@@H]1O[C@@H]1O[C@H](CO)[C@@H](O)[C@H](O)[C@H]1O` (stereo partly drawn) was tested, and the Potency was 343 nM (active). In the case of `COc1cc(C(=O)O[C@H]2[C@@H]3C=CO[C@@H](O[C@@H]4O[C@H](CO)[C@@H](O)[C@H](O)[C@H]4O)[C@@H]3[C@@]3(CO)O[C@@H]23)ccc1O`, the max response is reported as 4.28%. With `COC1C(O)C(OC2CCC3(C=O)C(CCC4C3CCC3(C)C(C5=CC(=O)OC5)CCC43O)C2)OC(C)C1OC1OC(CO)C(O)C(O)C1O` (stereo not drawn) the Potency was 243 nM (active). `CN(C(=O)Cc1ccccc1)C(CN1CCCC1)c1ccccc1` (stereo not drawn) was tested, and the max response was 0.503%. With `C=CC(C)(C)c1[nH]c2cccc3c2c1C[C@@H]1[C@@H]3[C@@H](OC(C)=O)[C@H](C)CN1C` the outcome was “inactive”. In the case of `CCN1C[C@]2(COC(=O)c3ccccc3N3C(=O)C[C@H](C)C3=O)CC[C@H](OC)[C@@]34[C@@H]5C[C@H]6[C@H](OC)[C@@H]5[C@](O)(C[C@@H]6OC)[C@](O)([C@@H](OC)[C@H]23)[C@@H]14`, the max response is reported as 2.21%. With `CC(N)Cc1c[nH]c2ccccc12` (stereo not drawn) the outcome was “inactive”. Work on `COC(=O)C12C(=O)C(C)(O)C(=O)C1(C)C(C)=CC1C34CCC(OC3=O)C(C)(CO)C4CCC12C` (stereo not drawn) yielded a max response of 4.01%. For `COC1CC(O[C@H]2CC[C@]3(C=O)C4CC[C@]5(C)[C@@H](C6=CC(=O)OC6)CC[C@]5(O)[C@@H]4CC[C@]3(O)C2)OC(C)C1O[C@@H]1O[C@H](CO)[C@@H](O)[C@H](O)[C@H]1O` (stereo partly drawn), the Potency was 153 nM (active). In the case of `CO[C@H]1[C@H](O)[C@H](O[C@H]2CC[C@]3(C)C4CC[C@]5(C)[C@H](C6=CC(=O)OC6)CC[C@]5(O)C4CC[C@@H]3C2)O[C@@H](C)[C@@H]1O` (stereo partly drawn), the Potency is reported as 22.4 nM (active). Molecule `CN1C(=O)N(c2ccc(C#N)c(C(F)(F)F)c2)C(=O)[C@]1(CO)c1ccccc1` has a max response of -8.53%. `O=C(O)c1ccnc2cc(C(OCCN3CCCCC3)c3ccccc3Cl)[nH]c12` (stereo not drawn) was tested, and the outcome was “inactive”. With `CN[C@H]1[C@H](O)[C@H](O[C@@H]2[C@@H](O)[C@H](O[C@H]3O[C@H]([C@H](C)O)[C@@H](O)[C@H](O)[C@H]3N)[C@@H](N)C[C@H]2N)OC[C@@]1(C)O` the max response was -1.94%.
